Test results from PubChem BioAssay (NCATS).
Records with an inconclusive call do not appear. Active and inactive are the calls of the source. Calls follow the shape of the dose curve; as a rule, active = well fitted cell-killing curve with a large enough effect; inconclusive = small, poorly fitted or top-dose-only effect, or effect the other way; inactive = no such curve, though single readings can be large or run the other way.

Assays:
[1] = Quantitative High-Throughput drug screen in 47 multiple myeloma cell lines against the NCATS MIPE library collection: OCIMY1_PLB cell viability assay (AID 1918979); also: nearly all actives have a fitted effect of over 35% in size
Outline: (§1)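 Inhibition of viability over 48 h was scored by ATP content (CellTiter-Glo) in 500-cell wells. Zero and full viability were defined by media-only and DMSO-only wells.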

[2] = Quantitative High-Throughput drug screen in 47 multiple myeloma cell lines against the NCATS MIPE library collection: LP1_DSMZ cell viability assay (AID 1918982); also: nearly all actives have a fitted effect of over 35% in size
Outline: as §1

[3] = Quantitative High-Throughput drug screen in 47 multiple myeloma cell lines against the NCATS MIPE library collection: KMS28PE_JCRB cell viability assay (AID 1918983); also: nearly all actives have a fitted effect of over 35% in size
Outline: as §1

[4] = Quantitative High-Throughput drug screen in 47 multiple myeloma cell lines against the NCATS MIPE library collection: KMS34_JCRB cell viability assay (AID 1918985); also: nearly all actives have a fitted effect of over 40% in size
Outline: as §1

[5] = Quantitative High-Throughput drug screen in 47 multiple myeloma cell lines against the NCATS MIPE library collection: U266_ATCC cell viability assay (AID 1919864); also: nearly all actives have a fitted effect of over 35% in size
Outline: as §1

[6] = Quantitative High-Throughput drug screen in 47 multiple myeloma cell lines against the NCATS MIPE library collection: XG6_PLB cell viability assay (AID 1919865); also: nearly all actives have a fitted effect of over 40% in size
Outline: as §1

[7] = Quantitative High-Throughput drug screen in 47 multiple myeloma cell lines against the NCATS MIPE library collection: RPMI8226_ATCC cell viability assay (AID 1919871); also: nearly all actives have a fitted effect of over 30% in size
Outline: as §1

[8] = Quantitative High-Throughput drug screen in 47 multiple myeloma cell lines against the NCATS MIPE library collection: MM1S_ATCC cell viability assay (AID 1918980); also: nearly all actives have a fitted effect of over 45% in size
Outline: as §1

[9] = Quantitative High-Throughput drug screen in 47 multiple myeloma cell lines against the NCATS MIPE library collection: MM1R_ATCC cell viability assay (AID 1918981); also: nearly all actives have a fitted effect of over 35% in size
Outline: as §1

[10] = Quantitative High-Throughput drug screen in 47 multiple myeloma cell lines against the NCATS MIPE library collection: L363_DSMZ cell viability assay (AID 1918984); also: nearly all actives have a fitted effect of over 40% in size
Outline: as §1

[11] = Quantitative High-Throughput drug screen in 47 multiple myeloma cell lines against the NCATS MIPE library collection: OCIMY7_PLB cell viability assay (AID 1918987); settings: OCI-MY7 myeloma viability, CellTiter-Glo ATP, 48 h; viability (% of DMSO): at 45.8 µM (top of the series); also: nearly all actives have a fitted effect of over 65% in size
Outline: as §1

[12] = Quantitative High-Throughput drug screen in 47 multiple myeloma cell lines against the NCATS MIPE library collection: OCIMY5_PLB cell viability assay (AID 1918988); also: nearly all actives have a fitted effect of over 65% in size
Outline: as §1

[13] = Quantitative High-Throughput drug screen in 47 multiple myeloma cell lines against the NCATS MIPE library collection: OPM1_PLB cell viability assay (AID 1918989); also: nearly all actives have a fitted effect of over 40% in size
Outline: as §1

[14] = Quantitative High-Throughput drug screen in 47 multiple myeloma cell lines against the NCATS MIPE library collection: SKMM1_PLB cell viability assay (AID 1919863); settings: SKMM1 myeloma viability, CellTiter-Glo ATP, 48 h; viability: hits give low values; also: nearly all actives have a fitted effect of over 35% in size
Outline: as §1

[15] = Quantitative High-Throughput drug screen in 47 multiple myeloma cell lines against the NCATS MIPE library collection: PE2_PLB cell viability assay (AID 1919869); also: nearly all actives have a fitted effect of over 35% in size
Outline: as §1

[16] = Quantitative High-Throughput drug screen in 47 multiple myeloma cell lines against the NCATS MIPE library collection: PCM6_Riken cell viability assay (AID 1919870); also: nearly all actives have a fitted effect of over 30% in size
Outline: as §1

[17] = Quantitative High-Throughput drug screen in 47 multiple myeloma cell lines against the NCATS MIPE library collection: OPM2_DSMZ cell viability assay (AID 1919872); also: nearly all actives have a fitted effect of over 30% in size
Outline: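 We plated 500 myeloma cells per well, pinned in MIPE 4.0 compounds, and incubated for 48 hours at 37C. ATP was then quantified with CellTiter-Glo, with DMSO and media-only wells defining 100% and 0%.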

[18] = Quantitative High-Throughput drug screen in 47 multiple myeloma cell lines against the NCATS MIPE library collection: XG1_PLB cell viability assay (AID 1919866); also: nearly all actives have a fitted effect of over 35% in size
Outline: as §1

[19] = Quantitative High-Throughput drug screen in 47 multiple myeloma cell lines against the NCATS MIPE library collection: UTMC2_PLB cell viability assay (AID 1919868); settings: CellTiter-Glo ATP luminescence, 48 h; viability (% of DMSO control): at 45.8 µM (top of the series); also: nearly all actives have a fitted effect of over 55% in size
Outline: as §1

[20] = Quantitative High-Throughput drug screen in 47 multiple myeloma cell lines against the NCATS MIPE library collection: VP6_DJ cell viability assay (AID 1919867); also: nearly all actives have a fitted effect of over 40% in size
Outline: as §1
Potency is read from the fitted curve at half-maximal effect.

Nc1ccn(C[C@@H](CO)OCP(=O)(O)O)c(=O)n1
inactive: Potency [1] | Potency [2] | Potency [3] | Potency [4] | Potency [5] | Potency [6] | Potency [7]

CN(C)c1ccc2cc(C(=O)N[C@@H](CCCN=C(N)CCl)C(=O)NCc3ccccc3)ccc2c1
active: Potency [8] 1.18 µM | Potency [9] 4.69 µM | Potency [2] 14.8 µM | Potency [3] 11.8 µM | Potency [10] 6.62 µM | Potency [4] 8.33 µM | Potency [11] 13.2 µM | Potency [12] 4.18 µM | Potency [13] 7.43 µM | Potency [14] 18.7 µM | Potency [5] 2.96 µM | Potency [6] 0.935 µM | Potency [15] 8.33 µM | Potency [16] 4.18 µM | Potency [7] 18.7 µM | Potency [17] 18.7 µM

C[C@]12C=CC(=O)N[C@@H]1CC[C@H]1[C@H]3CC[C@@H](C(=O)Nc4cc(C(F)(F)F)ccc4C(F)(F)F)[C@@]3(C)CC[C@@H]12
active: Potency [3] 20.9 µM | Potency [12] 16.6 µM | Potency [6] 16.6 µM | Potency [18] 13.2 µM | Potency [16] 4.69 µM | Potency [17] 10.5 µM
inactive: Potency [1] | Potency [5] | Potency [19]

C[C@H](NC(=O)[C@@H](O)c1cc(F)cc(F)c1)C(=O)N[C@@H]1C(=O)N(C)c2ccccc2-c2ccccc21
active: Potency [6] 11.8 µM | Potency [18] 16.6 µM
inactive: Potency [1] | Potency [2] | Potency [3] | Potency [4] | Potency [13] | Potency [5] | Potency [16] | Potency [7] | Potency [17]

CCN1CCN(C(=O)N[C@H](C(=O)N[C@@H]2C(=O)N3C(C(=O)O)=C(CSc4nnnn4C)CS[C@@H]23)c2ccc(O)cc2)C(=O)C1=O
inactive: Potency [1] | Potency [2] | Potency [3] | Potency [11] | Potency [12] | Potency [13] | Potency [18] | Potency [17]

CCN(CC)Cc1ccc2cc(COC(=O)Nc3ccc(C(=O)NO)cc3)ccc2c1
active: Potency [1] 1.32 µM | Potency [3] 0.662 µM | Potency [10] 0.372 µM | Potency [4] 0.418 µM | Potency [13] 0.264 µM | Potency [5] 0.662 µM | Potency [6] 1.66 µM | Potency [18] 0.833 µM | Potency [20] 0.132 µM | Potency [19] 0.148 µM | Potency [15] 0.935 µM | Potency [16] 0.833 µM | Potency [7] 1.05 µM | Potency [17] 0.833 µM

CN[C@H](CC(C)C)C(=O)N[C@H]1C(=O)N[C@@H](CC(N)=O)C(=O)N[C@@H]2C(=O)N[C@H]3C(=O)N[C@H](C(=O)N[C@H](C(=O)O)c4cc(O)cc(O)c4-c4cc3ccc4O)[C@H](O)c3ccc(c(Cl)c3)Oc3cc2cc(c3O[C@@H]2O[C@H](CO)[C@@H](O)[C@H](O)[C@@H]2O[C@H]2C[C@](C)(N)[C@H](O)[C@H](C)O2)Oc2ccc(cc2Cl)[C@H]1O
inactive: Potency [1] | Potency [2] | Potency [3] | Potency [4] | Potency [12] | viability [14] 122% | Potency [18] | Potency [15] | Potency [17]
active: Potency [6] 18.7 µM | Potency [20] 13.2 µM

COc1ccc(Nc2cc(-c3cnc(N)nc3)nc(N3CCOCC3)n2)cn1
active: Potency [8] 4.69 µM | Potency [9] 1.66 µM | Potency [3] 0.833 µM | Potency [10] 0.526 µM | Potency [4] 2.96 µM | Potency [11] 1.05 µM | Potency [12] 11.8 µM | Potency [13] 3.72 µM | Potency [5] 11.8 µM | Potency [6] 3.72 µM | Potency [18] 2.35 µM | Potency [20] 5.26 µM | Potency [15] 3.32 µM | Potency [17] 7.43 µM

COc1cc([C@@H]2c3cc4c(cc3[C@H](O)[C@H]3COC(=O)[C@@H]23)OCO4)cc(OC)c1OC
active: Potency [8] 0.833 µM | Potency [9] 0.526 µM | Potency [3] 0.148 µM | Potency [10] 0.0662 µM | Potency [11] 0.0469 µM | Potency [12] 0.0296 µM | Potency [13] 0.187 µM | Potency [6] 0.0833 µM | Potency [18] 0.0469 µM | Potency [20] 0.296 µM | Potency [19] 0.209 µM | Potency [15] 0.148 µM | Potency [16] 0.332 µM | Potency [7] 0.469 µM | Potency [17] 0.148 µM

COc1ccc(C=Cc2cc(OC)c(OC)c(OC)c2)cc1NC(=O)[C@H](N)CO
active: Potency [8] 0.0209 µM | Potency [2] 0.0017 µM | Potency [3] 0.0093 µM | Potency [10] 0.0093 µM | Potency [4] 0.0042 µM | Potency [11] 0.001 µM | Potency [12] 0.0026 µM | Potency [13] 0.001 µM | Potency [14] 0.0059 µM | Potency [5] 0.0132 µM | Potency [19] 0.001 µM | Potency [16] 0.0042 µM | Potency [7] 0.0264 µM | Potency [17] 0.0083 µM

CN1CCc2c(c3ccccc3n2Cc2ccc(C(=O)NO)cc2)C1
active: Potency [8] 16.6 µM | Potency [9] 16.6 µM | Potency [3] 18.7 µM | Potency [4] 16.6 µM | Potency [12] 18.7 µM | Potency [13] 16.6 µM | Potency [20] 9.35 µM | Potency [19] 2.64 µM | Potency [15] 23.5 µM | Potency [16] 16.6 µM

O=C(Nc1cc2cc[nH]c2cn1)c1ccccc1
active: Potency [8] 14.8 µM | Potency [9] 7.43 µM | Potency [3] 11.8 µM | Potency [10] 6.62 µM | Potency [12] 5.26 µM | Potency [13] 14.8 µM | Potency [14] 11.8 µM | Potency [5] 11.8 µM | Potency [6] 16.6 µM | Potency [18] 16.6 µM | Potency [15] 10.5 µM | Potency [16] 8.33 µM | Potency [7] 13.2 µM

N#Cc1ccc(COC[C@H]2O[C@@H](n3c(NCc4ccc(Cl)c(Cl)c4)nc4c(N)ncnc43)[C@@H](O)[C@@H]2O)cc1
active: Potency [8] 18.7 µM | Potency [9] 3.72 µM | Potency [3] 5.9 µM | Potency [4] 16.6 µM | Potency [12] 3.72 µM | Potency [13] 5.26 µM | Potency [5] 20.9 µM | Potency [6] 16.6 µM | Potency [18] 2.64 µM | Potency [19] 1.32 µM | Potency [16] 5.26 µM | Potency [7] 5.26 µM
